Out of some 310,000 compounds screened, about 14,000 (4.5%) showed an effect of 50% or more. The effect is printed as a negative number. The list comes from a sample in which strong results are over-represented; it also holds similar structures and randomly drawn compounds.
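Further: peak tail current of the secondary pulse compared with the same well before compound.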

The target of the assay is human ether-à-go-go-related gene (hERG) potassium channel (human, UniProt Q12809). The assay is described as follows: primary screen, population patch clamp on CHO cells stably expressing hERG; higher = less effect of the substance.
Sequence of human ether-à-go-go-related gene (hERG) potassium channel (Q12809 whole entry, looked up): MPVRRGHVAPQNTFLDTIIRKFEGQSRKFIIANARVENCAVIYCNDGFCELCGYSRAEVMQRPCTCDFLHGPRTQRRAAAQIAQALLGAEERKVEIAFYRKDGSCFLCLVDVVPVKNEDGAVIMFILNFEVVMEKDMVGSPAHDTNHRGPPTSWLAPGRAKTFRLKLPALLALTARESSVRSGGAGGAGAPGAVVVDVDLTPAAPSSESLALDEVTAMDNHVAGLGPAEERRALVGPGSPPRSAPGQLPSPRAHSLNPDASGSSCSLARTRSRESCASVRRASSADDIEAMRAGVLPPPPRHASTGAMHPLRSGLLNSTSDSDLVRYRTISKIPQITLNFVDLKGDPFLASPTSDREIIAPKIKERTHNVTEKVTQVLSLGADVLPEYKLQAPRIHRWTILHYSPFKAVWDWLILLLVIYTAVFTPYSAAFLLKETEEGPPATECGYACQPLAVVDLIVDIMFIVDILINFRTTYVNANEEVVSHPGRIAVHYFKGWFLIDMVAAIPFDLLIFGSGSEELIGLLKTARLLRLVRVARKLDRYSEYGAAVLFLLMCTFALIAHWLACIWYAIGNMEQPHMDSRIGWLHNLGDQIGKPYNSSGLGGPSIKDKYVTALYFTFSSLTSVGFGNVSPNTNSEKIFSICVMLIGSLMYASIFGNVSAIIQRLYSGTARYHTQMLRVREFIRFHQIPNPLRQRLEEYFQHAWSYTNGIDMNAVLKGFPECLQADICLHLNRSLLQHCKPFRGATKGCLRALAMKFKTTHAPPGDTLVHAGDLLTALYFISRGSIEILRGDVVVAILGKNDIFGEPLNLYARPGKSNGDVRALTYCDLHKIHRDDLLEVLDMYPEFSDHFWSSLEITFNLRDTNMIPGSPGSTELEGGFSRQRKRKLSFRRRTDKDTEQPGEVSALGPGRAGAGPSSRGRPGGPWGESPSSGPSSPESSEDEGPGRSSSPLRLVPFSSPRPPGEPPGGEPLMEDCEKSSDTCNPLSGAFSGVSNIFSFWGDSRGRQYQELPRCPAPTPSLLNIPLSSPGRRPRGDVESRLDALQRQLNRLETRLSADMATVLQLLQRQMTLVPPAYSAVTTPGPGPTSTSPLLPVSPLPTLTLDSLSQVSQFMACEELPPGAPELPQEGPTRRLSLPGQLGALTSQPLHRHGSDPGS
Regarding `CCOc1ccc(OCc2cccc(C(=O)Nc3ccc(CN4CCCCC4)cc3)c2)cc1`, the “hERG current change (%, negative = inhibition) at 10uM” value was -63.2%.

As to `COc1ccccc1NC(=O)N1CCC(c2nc3ccccc3o2)CC1`, the “hERG current change (%, negative = inhibition) at 10uM” value was -6.16%.

Turning to `COc1ccccc1Nc1nc(N)nc(CN2CCN(c3ccccc3)CC2)n1`, the “hERG current change (%, negative = inhibition) at 10uM” value was -52.9%.

Consider `O=C(O)CC1S/C(=N\N=C/c2ccccc2)N(c2ccc(O)cc2)C1=O` (centres unmarked), for which the “hERG current change (%, negative = inhibition) at 10uM” value was 13.4%.

On to `CCOC(=O)CSc1nnc(-c2ccccc2NC(=O)c2ccccc2)o1`, for which the “hERG current change (%, negative = inhibition) at 10uM” value is 12.2%.

As to `Cc1onc(-c2ccccc2Cl)c1C(=O)Nc1nc2ccc(S(C)(=O)=O)cc2s1`, the “hERG current change (%, negative = inhibition) at 10uM” value was found to be -2.5%.

Regarding `COc1ccc(C)cc1NS(=O)(=O)c1ccc2c(c1)CCN2C(C)=O`, the “hERG current change (%, negative = inhibition) at 10uM” value is -17.2%.

As for `CCOC(=O)CNC(=S)N(CCCN1CCCCCC1)Cc1cccs1`, the “hERG current change (%, negative = inhibition) at 10uM” value was -65.8%.

Regarding `Cc1ccc(NC(=O)CN(C)C(=O)c2ccc(Cl)c([N+](=O)[O-])c2)cc1`, the “hERG current change (%, negative = inhibition) at 10uM” value was -52.1%.

Take `CC(O)CN(Cc1ccc(Cl)cc1)CC(C)O` (centres unmarked): the “hERG current change (%, negative = inhibition) at 10uM” value is reported as 7.61%.

For `COc1cc(/C=N/NC(=O)C(NC(=O)c2ccccc2)c2n[nH]c(=O)c3ccccc23)ccc1OCC(N)=O` (centres unmarked), the “hERG current change (%, negative = inhibition) at 10uM” value was found to be 5.88%.

Regarding `COc1ccc(-c2cc(C(F)(F)F)c(C#N)c(SCC(=O)Nc3nc(C)co3)n2)cc1`, the “hERG current change (%, negative = inhibition) at 10uM” value is listed as 1.46%.

Turning to `NC(=O)c1ccccc1NC(=O)/C=C/c1c(Cl)cccc1Cl`, the “hERG current change (%, negative = inhibition) at 10uM” value was -31.3%.

Consider `CCc1ccc(N(CC(=O)NC2CCCCC2)C(=O)CNC(=O)c2ccco2)cc1`, for which the “hERG current change (%, negative = inhibition) at 10uM” value was -13.6%.

`CC(=O)c1cc2ccccc2oc1=O`: the “hERG current change (%, negative = inhibition) at 10uM” value is reported as 2.96%.

Take `CCSCCOC(=O)C1=C(C)NC(=O)NC1c1ccc2c(c1)OCO2` (centres unmarked): the “hERG current change (%, negative = inhibition) at 10uM” value stood at -13.4%.

On to `O=C(c1ccc(OC2CCN(Cc3ccc(F)cc3)CC2)cc1)N1CCCC1`, for which the “hERG current change (%, negative = inhibition) at 10uM” value came to -24%.

Regarding `O=C(NC1CC(=O)N(c2ccccc2)C1)N1CCN(C(=O)c2ccco2)CC1` (centres unmarked), the “hERG current change (%, negative = inhibition) at 10uM” value was -5.77%.

As to `N#CCC(=O)Nc1nc(-c2ccc3c(c2)OCCO3)cs1`, the “hERG current change (%, negative = inhibition) at 10uM” value was 13.1%.

In the case of `CC1(C)C(c2cccs2)=[N+]([O-])C2(CCCCC/C2=N\O)N1O` (centres unmarked), the “hERG current change (%, negative = inhibition) at 10uM” value is 18.5%.

On to `Cn1c(=O)c2nc(-c3ccccc3)oc2c2ccccc21`, for which the “hERG current change (%, negative = inhibition) at 10uM” value is recorded as -1.46%.

Take `CN1C(=O)NC(c2ccccc2)(C(F)(F)F)S/C1=C(/C#N)c1nnc(N2CCOCC2)n1-c1ccccc1` (centres unmarked): the “hERG current change (%, negative = inhibition) at 10uM” value is -30.3%.

As for `O=C(Nc1ccc(Cl)cc1)N(Cc1cccnc1)Cc1ccco1`, the “hERG current change (%, negative = inhibition) at 10uM” value is listed as -63.9%.

Consider `CCCCc1c(C)nc2ccccc2c1SCCC#N`, for which the “hERG current change (%, negative = inhibition) at 10uM” value is given as -50.6%.

With `Nc1nc2n(n1)C(=O)CC(c1ccccc1[N+](=O)[O-])N2` (centres unmarked), the “hERG current change (%, negative = inhibition) at 10uM” value is 41.7%.

`O=C(NCCS(=O)(=O)N1CCN(c2ccccc2)CC1)c1ccc(Br)o1`: the “hERG current change (%, negative = inhibition) at 10uM” value turned out to be -5.85%.

Regarding `CCOc1ccc(CN2CCN(Cc3cnc(-c4ccccc4)s3)CC2CCO)cc1` (centres unmarked), the “hERG current change (%, negative = inhibition) at 10uM” value is given as -90.7%.

For `CC(NC(=O)COC(=O)CNC(=O)C1CCCCC1)c1ccccc1` (centres unmarked), the “hERG current change (%, negative = inhibition) at 10uM” value stood at -3.81%.

Regarding `COc1ccc(C(=O)c2c3ccccc3[n+]([O-])n2CCC(N)=O)cc1`, the “hERG current change (%, negative = inhibition) at 10uM” value amounted to 13.1%.

In the case of `CS(=O)(=O)Nc1cccc(C2=NN(C(=O)c3ccco3)C(c3ccco3)C2)c1` (centres unmarked), the “hERG current change (%, negative = inhibition) at 10uM” value is on record as -2.88%.

Turning to `C/C(=N\NC(=O)Cc1ccc(Cl)c(Cl)c1)c1cccnc1`, the “hERG current change (%, negative = inhibition) at 10uM” value is -12.9%.

Regarding `O=C(Cn1cnc2c(NC(=O)OCc3ccccc3)ncnc21)NCCN1CCOCC1`, the “hERG current change (%, negative = inhibition) at 10uM” value turned out to be 1.26%.

Take `C/C=C/c1ccc(OCCOCCNCc2ccccc2)c(OC)c1.O=C(O)C(=O)O`: the “hERG current change (%, negative = inhibition) at 10uM” value was determined as -37%.

Regarding `O=C(C1CCCO1)N1CCc2ccccc21` (centres unmarked), the “hERG current change (%, negative = inhibition) at 10uM” value is listed as 17.1%.

Consider `CC(Sc1nc(-c2ccccc2)cc(C(F)(F)F)n1)C(=O)N1CCCCC1` (centres unmarked), for which the “hERG current change (%, negative = inhibition) at 10uM” value was -17.9%.

For `Clc1ccccc1CN1CCC(Cc2ccccc2)CC1`, the “hERG current change (%, negative = inhibition) at 10uM” value is -12.1%.

For `COc1ccccc1CC(=O)N1CCCc2ccccc21`, the “hERG current change (%, negative = inhibition) at 10uM” value was 0.493%.

`CCc1ccc(OCC(=O)N2CCN(Cc3ccc4c(c3)OCO4)CC2)cc1`: the “hERG current change (%, negative = inhibition) at 10uM” value was determined as -15.9%.

Turning to `Cc1sc2ncnc(Sc3nc4ccccc4s3)c2c1C`, the “hERG current change (%, negative = inhibition) at 10uM” value is listed as 5.53%.

As to `CC(C)CN(C(=O)COC(=O)C(C)N1C(=O)c2ccccc2C1=O)c1c(N)n(Cc2ccccc2)c(=O)[nH]c1=O` (centres unmarked), the “hERG current change (%, negative = inhibition) at 10uM” value is recorded as -7.78%.

Take `O=[N+]([O-])c1ccc(N2CCN(c3ccc(O)cc3)CC2)cn1`: the “hERG current change (%, negative = inhibition) at 10uM” value was -52.8%.

`COc1ccc(NC(=O)CCN2CC(C)OC(C)C2)c(OC)c1.Cl` (centres unmarked): the “hERG current change (%, negative = inhibition) at 10uM” value stood at 13.2%.

As for `COc1ccc(CCNC(=O)C2CCN(C(=O)c3ccc(F)cc3)CC2)cc1`, the “hERG current change (%, negative = inhibition) at 10uM” value was 10.2%.

`Cn1nc(C(=O)OCC(=O)NCCc2ccccc2)c2ccccc2c1=O`: the “hERG current change (%, negative = inhibition) at 10uM” value is recorded as 2.9%.

As to `O=C(NCc1ccc2c(c1)OCO2)c1ccc2c(c1)OCCO2`, the “hERG current change (%, negative = inhibition) at 10uM” value turned out to be 8.03%.

`CCOC(=O)C1CCN(C(=O)c2cccc(S(=O)(=O)N3c4ccccc4CC3C)c2)CC1` (centres unmarked): the “hERG current change (%, negative = inhibition) at 10uM” value is listed as -35.7%.

Regarding `CC(=O)OC1N=C(c2ccc(Cl)cc2)c2cc(Br)ccc2NC1=O` (centres unmarked), the “hERG current change (%, negative = inhibition) at 10uM” value is reported as -55%.

Take `CC(C(=O)OCC(=O)Nc1cccc(S(=O)(=O)N2CCOCC2)c1)N1C(=O)c2ccccc2C1=O` (centres unmarked): the “hERG current change (%, negative = inhibition) at 10uM” value is reported as -58%.

As for `CCC(C)[C@H](NC(=O)[C@H](Cc1ccccc1)n1c(=O)[nH]c2ccccc2c1=O)C(=O)NCC1CCC(C(=O)O)CC1` (some centres unmarked), the “hERG current change (%, negative = inhibition) at 10uM” value is given as 20.4%.

With `CN1CCC(N(C)C(=S)NC(=O)c2cc(-c3cccc(Br)c3)nc3ccccc23)CC1`, the “hERG current change (%, negative = inhibition) at 10uM” value was -15.3%.

In the case of `Cc1cc(C(=O)OCC(=O)c2ccc(Cl)c([N+](=O)[O-])c2)c2cccc(C)c2n1`, the “hERG current change (%, negative = inhibition) at 10uM” value was 6.36%.

With `O=C(c1cc(F)ccc1F)C1CCCN(C(=O)c2ccc3nccnc3c2)C1` (centres unmarked), the “hERG current change (%, negative = inhibition) at 10uM” value was -50.2%.

As to `Cn1c(SCC(=O)NNC(=O)c2ccc(Br)cc2)nnc1-c1cccnc1`, the “hERG current change (%, negative = inhibition) at 10uM” value stood at 25.6%.

Values taken from paper PMC4336329 (PLoS ONE, 2015).
